High-throughput results deposited in PubChem by National Center for Advancing Translational Sciences (NCATS).
Only some compounds are listed: those with a hit (about 12% of all), similar ones and a draw of the others.
Sfp PPTase inh: qHTS Assay for Inhibitors of Bacillus subtilis Sfp phosphopantetheinyl transferase (PPTase); 4'-phosphopantetheinyl transferase ffp (Bacillus subtilis), Q9F4F7; Biochemical Sfp PPTase activity, qHTS; Potency, µM, inactives show largest response in the series, negative = inhibition, actives largely listed as inhibitors; hit rate 3.5% among 310,000; AID 1490, 2009;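 further: the enzyme is Sfp with the accession as filed and its product quenches rhodamine fluorescence; 0% = enzyme reaction without inhibitor and -100% = no enzyme wells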
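Compounds were incubated with enzyme (final 15 nM) for 15 min at room temperature before substrate addition started the reaction. Fluorescence at 525 nm excitation, 598 nm emission was recorded immediately and after 30 minutes.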
Gal4-VP16 FLuc: VP16 counterscreen qHTS for inhibitors of ROR gamma transcriptional activity. Drosophila S2 Gal4-VP16 UAS-luciferase, luminescence, 20 h. Potency, µM (series often up to 53.6 µM), without a hit: at the top dose activity, negative = inhibition, most hits filed as inhibitors. hit rate 3.5% among 310,000. AID 2546, 2010;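 further: Gal4-VP16 expression switched on by copper sulfate through the metallothionein promoter; nearly all actives have a fitted effect of over 50% in size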
ALDH1A1 inh: qHTS Assay for Inhibitors of Aldehyde Dehydrogenase 1 (ALDH1A1). Aldehyde dehydrogenase 1A1 (Homo sapiens), P00352. Purified ALDH1A1, NADH fluorescence, propionaldehyde substrate. Potency, µM (top dose mostly 75.3 µM), for inactives: top-dose activity, negative = inhibition, most hits filed as inhibitors. hit rate 7.3% among 220,000. AID 1030, 2008; active means well fitted inhibition curve with a large enough effect, not every such curve was filed as active; inconclusive means small, poorly fitted or top-dose-only effect, or another doubt; inactive means no such curve, though single readings can be large or run the other way;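 further: plate controls were no enzyme wells and a reference inhibitor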
PLK1 PBD inh: qHTS for Inhibitors of PLK1-PDB (polo-like kinase 1 - polo-box domain): Primary Screen; Serine/threonine-protein kinase PLK1 (Homo sapiens), P53350; Plk1 PBD binding of FITC phosphopeptide, fluorescence polarization; Potency, µM, inactives show max response, negative = inhibition, actives largely listed as inhibitors; hit rate 2.8% among 360,000; AID 720504, 2013; further: series mostly up to about 57 µM; nearly all actives have a fitted effect of over 65% in size
RORgamma inh: qHTS for inhibitors of ROR gamma transcriptional activity; Drosophila S2 Gal4-RORgamma UAS-luciferase reporter, 20 h; Potency, µM (series often up to 53.6 µM), for inactives: at the highest dose activity change, negative = inhibition, usual class: inhibitors; hit rate 5.4% among 310,000; AID 2551, 2010; further: nearly all actives have a fitted effect of over 60% in size
Target sequence (P51450 whole entry, looked up, the tested form may be a part): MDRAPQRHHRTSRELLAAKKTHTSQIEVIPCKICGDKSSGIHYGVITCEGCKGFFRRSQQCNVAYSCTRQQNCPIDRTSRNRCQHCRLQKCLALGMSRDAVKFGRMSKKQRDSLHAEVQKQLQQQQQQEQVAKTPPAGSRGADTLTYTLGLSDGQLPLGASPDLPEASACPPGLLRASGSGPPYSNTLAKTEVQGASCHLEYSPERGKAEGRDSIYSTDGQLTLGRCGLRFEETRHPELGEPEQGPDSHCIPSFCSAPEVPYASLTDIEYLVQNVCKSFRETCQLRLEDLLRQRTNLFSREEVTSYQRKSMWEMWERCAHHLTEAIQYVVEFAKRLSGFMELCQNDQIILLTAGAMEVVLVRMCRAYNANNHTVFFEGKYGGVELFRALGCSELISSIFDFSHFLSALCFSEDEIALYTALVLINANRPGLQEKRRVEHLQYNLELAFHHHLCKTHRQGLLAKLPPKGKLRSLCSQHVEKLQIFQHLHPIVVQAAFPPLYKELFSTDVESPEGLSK
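ROR gamma transcriptional activity was tracked as Gal4-UAS luciferase output in stably transfected Drosophila Schneider cells, with compound added 1 hr before 700 uM copper sulfate induction and a 20 hr ambient-temperature incubation.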
Active calls of the source: *; u = inconclusive; x = not tested or not shown. Unless noted, the call rests on the fitted dose curve; in most records, active means well fitted curve in the direction sought with a large enough effect; inconclusive means small, poorly fitted or top-dose-only effect, or another doubt; inactive means no such curve, though single readings can be large; an effect the other way counts as inactive or inconclusive. Unless noted, on the % scale 0 is the no-effect control and ±100 the full control effect; potency means the concentration at half of the fitted maximal effect.

SMILES	Sfp PPTase inh	Gal4-VP16 FLuc	ALDH1A1 inh	PLK1 PBD inh	RORgamma inh
Cc1ccccc1NC(=S)NCc1cccs1	2%	u	-2%	0%	u
Cc1cccc(S(=O)(=O)NC(=O)C2(C)CCN2C(=O)CCC2CCCC2)c1 (centres undefined)	x	x	x	-3%	x
COc1cccc2[nH]c(C(=O)NN)c(N)c12	-1%	-1%	28µM*	-11%	u
C=CCn1c(SCC(=O)c2ccccc2)nnc1-c1cc2ccccc2o1	-23%	-5%	u	-9%	5%
Cc1c(N2C(=O)c3ccc4c5c(ccc(c35)C2=O)CC4)c(=O)n(-c2ccccc2)n1C	-4%	-11%	u	u	-29%
Cc1nc(NC(=S)NC(=O)c2ccccc2)sc1C	u	u	x	-10%	1.3µM*
CCc1nnc(NC(=O)c2ccc(Cl)c(S(=O)(=O)N3CCc4ccccc4C3)c2)s1	9%	2%	-1%	-9%	-34%
O=C(O)/C=C/c1ccc2noc(-c3ccccc3)c2c1	50µM*	25%	u	-12%	41%
CSc1ccccc1-n1nnnc1SCC(=O)Nc1ccccc1C	7%	2%	13µM*	1%	-12%
CCC(Sc1nc(-c2ccccc2)cc(=O)[nH]1)C(=O)O (centres undefined)	9%	-7%	-1%	-4%	-10%
O=C(CSc1nc2ccccc2c(=O)n1CCC(=O)N1CCCCC1)NCc1ccccc1	1%	-5%	8.9µM*	0%	u
Cc1cccc(C)c1NC(=O)COC(=O)c1cc[n+]([O-])cc1	x	x	x	-18%	x
Cc1cc(C=C2C(=O)c3ccccc3C2=O)c(C)n1-c1cccc(C(=O)O)c1	0%	-1%	10µM*	-21%	-6%
NC(=O)C1CCN(c2cc(Cl)nc(N)n2)CC1	-16%	-1%	0%	8.4µM*	0%
Cc1noc2ncnc(Sc3ccc(Br)cc3)c12	-6%	11µM*	u	u	4µM*
C/C(=C\C(=O)c1ccccc1)NNC(=O)c1ccc(Cl)cc1	-6%	4.5µM*	x	-8%	7.1µM*
Cc1ccc(OCC(=O)NC(=S)Nc2cccc(NC(=O)c3ccccc3Cl)c2)cc1	-10%	-24%	13µM*	6%	u
Cc1ccco1	x	0%	3%	x	21%
CC[C@]12C(=O)N(C)C[C@H]([C@@H]3C(=O)N(Cc4ccccc4)C(=O)[C@@H]31)N2C(=O)c1ccc(F)cc1	x	x	x	-4%	x
C=Cc1ccc(CN2CCCN(Cc3ccc(Cl)cc3)S2(=O)=O)cc1	-1%	15%	x	15µM*	-17%
COC(=O)c1c(-c2cc(OC)c(OC)c(OC)c2)c2ccnc(OCc3ncccn3)c2c(=O)n1Cc1ccnc(C)c1	5%	-16%	-7%	x	7%
O=C(NCCc1cn[nH]c1)C1CCC(=O)N(CCc2cccc(F)c2)C1 (centres undefined)	5%	7%	x	3.4µM*	-8%
COC(=O)CSC1=C(C#N)C(c2ccc(C)o2)CC(=O)N1 (centres undefined)	-12%	-5%	-3%	-13%	11%
CCCCCCn1cc(CN2CC(N3CCN(Cc4ccccc4F)CC3)CS2(=O)=O)nn1 (centres undefined)	x	x	x	-7%	x
COc1ccccc1-n1c(SCC(=O)Nc2ccc(F)cc2)nc2c(c1=O)SCC2	-19%	-5%	11µM*	-16%	32%
SMILES	Sfp PPTase inh	Gal4-VP16 FLuc	ALDH1A1 inh	PLK1 PBD inh	RORgamma inh
C[C@H](NC(=O)c1nc[nH]c1C(=O)N[C@@H](C)C(=O)OCc1ccccc1)C(=O)OCc1ccccc1	10%	u	x	-9%	13µM*
CCC1Sc2ccc(S(=O)(=O)Nc3ccc(OC)c(OC)c3)cc2NC1=O (centres undefined)	-1%	8.9µM*	x	-13%	u
C/C(=C\c1ccco1)C1C(C#N)=C(N)Oc2n[nH]c(-c3ccccc3)c21 (centres undefined)	79µM*	9%	u	-24%	-10%
CCOC(=O)N1CCN(C(=O)C[C@@H]2C[C@@]3(C(=O)OC)CC(C)(C)CC=C3N(Cc3cccc4ccccc34)C2=O)CC1	x	x	x	3%	x
O=C(Nc1ccc2c(c1)OCCO2)C(C1CC1)N1CCN(c2ccc(C(F)(F)F)cn2)CC1 (centres undefined)	x	x	x	1%	x
Cc1nc(NC(C)C)c2cnn(CCc3ccccc3)c2n1	14%	16%	4%	2%	u
Cc1cccc(NC(=O)CNC(=O)COc2cc(F)ccc2[N+](=O)[O-])c1C	24%	-11%	7%	15µM*	24%
CSc1nc(Oc2ccc(F)cc2)c2ccccc2n1	-5%	-2%	-1%	-5%	-14%
COC(=O)[C@@]1(Cc2ccc(OC)cc2)[C@H]2c3cc(C(=O)N4CCCC4)n(CCc4c[nH]c5cc(F)ccc45)c3C[C@H]2CN1C(=O)c1ccccc1	22%	1%	-15%	x	24%
CCOC(=O)C1=C(C)NC(=O)NC1c1c(C)nn(-c2ccccc2)c1Cl (centres undefined)	20µM*	2%	u	-6%	-15%
CC(C)=C1C2CCC1C1C(=O)N(c3nc(-c4ccc(F)cc4)c(C)s3)C(=O)C21 (centres undefined)	-7%	20µM*	u	-19%	4%
CCC(=O)OC1(C)C(=O)C=C2C=C(c3ccsc3)OC=C2C1=O (centres undefined)	u	8%	u	27µM*	25%
CC1(C)Cc2nc3[nH]c(=S)n(-c4ccccc4)c(=O)c3cc2CO1	x	x	x	-2%	x
CC(C)CN1CCN(Cc2cccn2-c2cccnc2)CC1CCO (centres undefined)	10%	-7%	3.5µM*	-5%	-1%
NC(=O)CC(NC(=O)Cc1ccc(Cl)cc1)c1ccc(NC2CC3CCC2C3)c([N+](=O)[O-])c1 (centres undefined)	-6%	-5%	x	-12%	43%
C[C@@H]1C[C@H]2[C@@H]3CCC4=CC(=O)C=C[C@]4(C)[C@@]3(Cl)[C@@H](O)C[C@]2(C)[C@@]1(OC(=O)c1ccco1)C(=O)CCl	x	x	x	-9%	x
Cc1ccccc1/C=N\NC(=O)c1csnn1	14µM*	-8%	-2%	-1%	19%
COc1ccc(C(=O)NCc2nnc(SCC(=O)Nc3nc4ccccc4s3)o2)cc1	0%	11µM*	-1%	3%	11µM*
Cc1cc(=O)cc2oc3cc(N)c(-c4c(C)cc(O)cc4O)c(C)c3nc1-2	50µM*	-26%	-5%	x	-41%
COc1ccc(-c2nc(CS(=O)(=O)CC(=O)Nc3cccc(C(C)=O)c3)c(C)o2)cc1	0%	-5%	x	-15%	-17%
COc1cccc(Nc2nc(C(N)c3ccccc3)cs2)n1 (centres undefined)	x	x	x	-15%	x
Cc1ccc(S(=O)(=O)NCl)cc1	5.6µM*	-3%	x	x	0%
O=C(CSc1nc(-c2ccco2)cc(C(F)(F)F)n1)N1CCN(Cc2ccccc2)CC1	-21%	-3%	16µM*	-11%	19%
COc1ccc(Oc2ncc3nc(C)c(=O)n(C)c3n2)cc1	16%	9%	-2%	x	1%
CNC(=S)NNC(=O)c1sc2cc(C(F)(F)F)cnc2c1-c1ccccn1	1%	-18%	u	-6%	1.1µM*
Cc1ccc2nc(-c3ccncc3)cc(-c3ccccc3)c2c1	-19%	-19%	u	-2%	u
